“And” between values parts separate entries of the source, which are not always exact repeats. Equal values may be shown once. Results filed as inconclusive are left out. The source made the active and inactive calls. Unless noted, the limit is not given here; nearly all actives have AC50 up to about 26 µM.
Experiment: viability loss in pontine glioma line – cell-based, SU-DIPG-XXV, MIPE5.0, CellTiter-Glo, qHTS, dose response (AID 1347065);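 also: cells exposed to compound for 48 hours before ATP readout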
Conditions: CellTiter-Glo ATP luminescence

| Compound | AC50 | outcome |
| --- | --- | --- |
| O=C1C(Cl)=C(NCCN2CCOCC2)C(=O)c2ncccc21 | 6.61 µM (active) | – |
| NC(=O)Nc1sc(-c2ccc(F)cc2)cc1C(N)=O | 7.42 µM (active) | – |
| CCN(c1ccccc1)c1cc(NC)[n+](C)c(C)n1 | – | inactive |
| CC(C)[C@H](CO)Nc1nc(Nc2cccc(Cl)c2)c2ncn(C(C)C)c2n1 | 7.42 µM (active) | – |

Experiment: growth inhibition of DIPG cells – cell-based, MIPE4.0 library, CellTiter-Glo luminescence, qHTS (AID 1347066; cut-off not given, nearly all actives have AC50 up to about 30 µM;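 also: cells exposed to compound for 48 hours before readout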)
Conditions: SU-DIPG-VI viability, CellTiter-Glo ATP luminescence

| Compound | AC50 | outcome |
| --- | --- | --- |
| O=C1C(Cl)=C(NCCN2CCOCC2)C(=O)c2ncccc21 | 2.64 µM (active) | – |
| NC(=O)Nc1sc(-c2ccc(F)cc2)cc1C(N)=O | 16.6 µM (active) | – |
| CCN(c1ccccc1)c1cc(NC)[n+](C)c(C)n1 | – | inactive |
| CC(C)[C@H](CO)Nc1nc(Nc2cccc(Cl)c2)c2ncn(C(C)C)c2n1 | 20.9 µM (active) | – |

Experiment: JHH-DIPG-1 glioma cell viability, MIPE5.0 library, CellTiter-Glo luminescence, qHTS (AID 1347067);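 also: cells exposed to compound for 48 hours before readout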
Conditions: JHH-DIPG-1 glioma viability, CellTiter-Glo ATP luminescence

| Compound | AC50 | outcome |
| --- | --- | --- |
| O=C1C(Cl)=C(NCCN2CCOCC2)C(=O)c2ncccc21 | 4.68 µM (active) | – |
| NC(=O)Nc1sc(-c2ccc(F)cc2)cc1C(N)=O | 5.9 µM (active) | – |
| CCN(c1ccccc1)c1cc(NC)[n+](C)c(C)n1 | – | inactive |
| CC(C)[C@H](CO)Nc1nc(Nc2cccc(Cl)c2)c2ncn(C(C)C)c2n1 | 14.8 µM (active) | – |

Experiment: growth inhibition of DIPG cells – cell-based, MIPE5.0 library, qHTS (AID 1347068; cut-off not given, nearly all actives have IC50 up to about 30 µM;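 as to IC50: cells exposed to compound for 48 hours before viability readout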)
Conditions: SU-DIPG-XXV viability

| Compound | IC50 | outcome |
| --- | --- | --- |
| O=C1C(Cl)=C(NCCN2CCOCC2)C(=O)c2ncccc21 | 18.6 µM (active) | – |
| NC(=O)Nc1sc(-c2ccc(F)cc2)cc1C(N)=O | 14.8 µM (active) | – |
| CCN(c1ccccc1)c1cc(NC)[n+](C)c(C)n1 | – | inactive |
| CC(C)[C@H](CO)Nc1nc(Nc2cccc(Cl)c2)c2ncn(C(C)C)c2n1 | 16.6 µM (active) | – |

Experiment: viability loss with induced miR-34 in A549 – imaging, A549 dox-inducible miR-34, nuclei and caspase counts, primary screen (AID 1347080;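 active = compounds whose cell count with miR-34 switched on is under 0.7 times the count with it off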)
Conditions: A549 miR-34 inducible, Hoechst nuclei count, 48 h; stronger effect = lower value; cell number ratio, induced over uninduced

| Compound | fold change |
| --- | --- |
| O=C1C(Cl)=C(NCCN2CCOCC2)C(=O)c2ncccc21 | 0.881 (inactive) |
| NC(=O)Nc1sc(-c2ccc(F)cc2)cc1C(N)=O | 0.943 (inactive) and 1.1 (inactive) |
| CCN(c1ccccc1)c1cc(NC)[n+](C)c(C)n1 | 1.03 (inactive) |
| CC(C)[C@H](CO)Nc1nc(Nc2cccc(Cl)c2)c2ncn(C(C)C)c2n1 | 1.01 (inactive) |

Same assay, conditions: A549 miR-34 inducible, Hoechst nuclei count, 48 h; measured here: relative caspase fold change +Dox/-Dox

| Compound | fold change |
| --- | --- |
| O=C1C(Cl)=C(NCCN2CCOCC2)C(=O)c2ncccc21 | 1.4 |
| NC(=O)Nc1sc(-c2ccc(F)cc2)cc1C(N)=O | 0.476 and 0.704 |
| CCN(c1ccccc1)c1cc(NC)[n+](C)c(C)n1 | 0.719 |
| CC(C)[C@H](CO)Nc1nc(Nc2cccc(Cl)c2)c2ncn(C(C)C)c2n1 | 0.968 |

Reference: PubChem BioAssay
